Rows were chosen to be rich in hits. Some 12% of all compounds tested hit in one or more screens of this group.
G9a block – blocks human histone lysine methyltransferase G9a; Q96KQ7; G9a H3K9 monomethylation, AlphaScreen, 2 h; Potency, µM (series often up to 102 µM), for inactives: at the highest dose activity, negative = inhibition, usual class: inhibitors; hit rate 8.8% among 350,000; AID 504332; further: on the % scale 0 is the no-effect control and ±100 the full control effect; nearly all actives have a fitted effect of over 75% in size
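G9a (20 nM) was preincubated 15 min with compound, then reacted 2 h at room temperature with 500 nM biotin-H3K9 peptide and 20 µM SAM. Monomethyl-H3K9 detected by AlphaScreen using anti-H3K9me1 antibody.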
JMJD2A Tudor – JMJD2A Tudor domain (human) inhibition; hit rate 4.4% among 390,000; O75164; AlphaScreen JMJD2A-Tudor / H3K4me3 peptide binding; AID 504339; Potency, µM (series often up to 114 µM), without a hit: top-dose activity change, negative = inhibition, actives largely listed as inhibitors; further: on the % scale 0 is the no-effect control and ±100 the full control effect; nearly all actives have a fitted effect of over 50% in size
BAZ2B block – inhibitors of human BAZ2B bromodomain | Q9UIF8 | AlphaScreen BAZ2B-H3K14Ac peptide displacement | Potency, µM (doses to about 114 µM), inactives show at the highest dose activity change, negative = inhibition, actives largely listed as inhibitors | hit rate 4.4% among 360,000; further: on the % scale 0 is the no-effect control and ±100 the full control effect; nearly all actives have a fitted effect of over 60% in size
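Compounds, titrated to a top concentration of 110 uM, were incubated 30 min at room temperature with preformed BAZ2B/acetyl-K14 H3 peptide complex (50 nM each). Proximity signal was measured by AlphaScreen after 20 min with beads.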
Sfp PPTase inh – Sfp phosphopantetheinyl transferase inhibition | Q9F4F7 | Biochemical Sfp PPTase activity, qHTS | Potency, µM, without a hit: largest response in the series, negative = inhibition, actives largely listed as inhibitors | hit rate 3.5% among 310,000 | AID 1490;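 further: the enzyme is Sfp with the accession as filed and its product quenches rhodamine fluorescence; 0% = enzyme reaction without inhibitor and -100% = no enzyme wells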
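Step 1, compound plus 15 nM Sfp-PPTase, 15 min, room temperature. Step 2, add rhodamine-CoA (5 uM) and BHQ-2-YbbR (12.5 uM). Step 3, read 525/598 nm fluorescence at 0 and 30 min.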
HP1b binding inh – inhibitors of HP1-beta chromodomain binding to methylated histone tails; P83916; AlphaScreen HP1-beta / biotin-H3K9me3 peptide binding; Potency, µM (top dose mostly 114 µM), without a hit: top-dose activity change, negative = inhibition, usual class: inhibitors; hit rate 0.56% among 390,000; further: nearly all actives have a fitted effect of over 70% in size
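HP1-beta protein (50 nM final) preincubated 30 min at room temperature with biotinylated H3(1-18)K9me3 peptide (50 nM) in PBS pH 7.4, 0.01% Tween-20, then compound added for 30 min. AlphaScreen streptavidin donor/nickel chelate acceptor beads (10 ug/mL final), 30 min dark, luminescence read.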
L3MBTL1 inh – L3MBTL1 (human) inhibition; Q9Y468; AlphaScreen L3MBTL1–H3K9me1 peptide binding; Potency, µM (titrated, usually from 57.1 µM), inactives show at the highest dose activity, negative = inhibition, most hits filed as inhibitors; hit rate 0.66% among 230,000; further: on the % scale 0 is the no-effect control and ±100 the full control effect; nearly all actives have a fitted effect of over 60% in size
Target sequence (Q9Y468 whole entry, looked up): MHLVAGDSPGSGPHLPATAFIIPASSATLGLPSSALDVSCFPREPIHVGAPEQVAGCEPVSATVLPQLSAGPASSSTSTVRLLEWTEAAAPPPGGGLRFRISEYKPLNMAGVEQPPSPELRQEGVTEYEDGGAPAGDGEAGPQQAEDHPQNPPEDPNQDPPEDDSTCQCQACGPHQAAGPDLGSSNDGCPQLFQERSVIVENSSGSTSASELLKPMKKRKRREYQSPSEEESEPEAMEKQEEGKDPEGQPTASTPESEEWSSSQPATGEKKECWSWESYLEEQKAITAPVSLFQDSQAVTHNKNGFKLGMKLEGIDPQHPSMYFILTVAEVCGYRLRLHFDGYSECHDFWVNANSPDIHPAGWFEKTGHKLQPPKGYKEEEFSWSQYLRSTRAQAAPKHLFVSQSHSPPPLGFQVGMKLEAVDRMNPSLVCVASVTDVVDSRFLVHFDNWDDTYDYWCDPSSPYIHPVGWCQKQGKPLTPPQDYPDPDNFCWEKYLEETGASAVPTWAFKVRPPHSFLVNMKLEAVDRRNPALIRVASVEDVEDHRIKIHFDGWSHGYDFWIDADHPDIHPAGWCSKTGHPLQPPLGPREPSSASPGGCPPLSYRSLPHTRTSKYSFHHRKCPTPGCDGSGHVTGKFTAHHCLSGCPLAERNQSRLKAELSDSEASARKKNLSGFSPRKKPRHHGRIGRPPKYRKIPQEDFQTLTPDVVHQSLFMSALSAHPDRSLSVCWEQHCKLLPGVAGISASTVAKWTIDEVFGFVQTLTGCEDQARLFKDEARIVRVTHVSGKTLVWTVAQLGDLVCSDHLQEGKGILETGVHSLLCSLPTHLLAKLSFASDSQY
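AlphaScreen proximity signal between nickel-chelate acceptor and streptavidin donor beads (final 10 ug/mL) reports binding of 50 nM L3MBTL1 to 75 nM biotin-H3 K9me1 peptide; complex incubated with compounds 30 min at room temperature; cefsulodin titration as control.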
Starred values were filed as active, the others as inactive; ? = inconclusive; · = no result given; [ ] = another dose, or the depositor's remark. The call rests on the fitted dose curve; in most records, active means well fitted curve in the direction sought with a large enough effect; inconclusive means small, poorly fitted or top-dose-only effect, or another doubt; inactive means no such curve, though single readings can be large; an effect the other way counts as inactive or inconclusive. Potency means the concentration at half of the fitted maximal effect.

SMILES	G9a block	JMJD2A Tudor	BAZ2B block	Sfp PPTase inh	HP1b binding inh	L3MBTL1 inh
Cc1ccc(/C=N/n2c(C3CCCCC3)n[nH]c2=S)o1	2µM*	10µM*	-37.5%	-29.1%	?	-8.4%
CCc1cccc(Nc2ncnc3onc(-c4ccc(F)cc4)c23)c1	23.9%[59 µM]	34.3%	61.6%[57.1 µM]	·	85.9%	·
CN(C)c1ccc(CN(CC2CCCO2)C(=O)COc2ccccc2Cl)cc1 (stereo not drawn)	12.6µM*	44.7µM*	39.8µM*	·	?	·
COc1cc(NC(=S)NCCCN2CCOCC2)cc(OC)c1OC	0.9%	-9.1%	-8.4%	8.5%	19.7%	4.3%
COc1ccc(NC(=O)CSc2nccn2Cc2ccco2)c(OC)c1	-17.6%[59 µM]	-11.7%	-38.5%	-0.5%	28.1%	·
N#Cc1ccc(CS(=O)(=O)c2ccccc2)cc1	·	·	·	12.9%	·	·
Cn1cc(Br)c(C(=O)NC(=S)Nc2ccc(S(N)(=O)=O)cc2)n1	44.7µM*	-6.8%[11.4 µM]	-14.5%	-81.4%	-2.4%	6.6%
Cc1cc(N/N=C/c2ccc(O)cc2)c2cccc(C)c2n1	·	?	39.8µM*	-27.0%	?	-3.8%
O=S(=O)(c1ccccc1S(=O)(=O)N1CCCCC1)N1CCCCC1	5.2%	0.0%	2.5%	11.8%	15.1%	-7.8%
COc1ccc(-n2nc(C(=O)N3CCN(c4cccc(C)c4)C(C)C3)c3c4ccccc4n(C)c3c2=O)cc1Cl (stereo not drawn)	-45.7%[59 µM]	-23.3%	·	·	1.5%	·
Cc1ccc(/C=C/c2nc3ccccc3s2)s1	10.4%[2.33 µM]	331.7%	214.6%	-7.2%	468.8%	·
CCOc1ccc(OCCN2CCCCC2)cc1	7.94µM*	10µM*	56.2µM*	-16.8%	-11.3%	-11.1%
CCc1noc(-c2ccc(N3CCCCC3)c([N+](=O)[O-])c2)n1	-47.7%[59 µM]	-9.9%	0.3%	·	41.9%	·
c1c(CC2CCCC2)nnn1C[C@H]1CC[C@@H]([C@@H]2CC[C@H](Cn3cc(CC4CCCC4)nn3)O2)O1	39.8µM*	-7.9%	-26.1%	1.1%	31.2%	5.7%
CCCCOc1ccc(S(=O)(=O)Nc2cccc(-c3ccc(N4CCOCC4)nn3)c2)cc1	-10.2%[59 µM]	-19.5%	-9.6%	·	6.5%[57 µM]	·
CSc1ccc(-c2sc(Nc3cccc4ccccc34)n[n+]2-c2ccccc2)cc1	·	79.4µM*	17.8µM*	50.1µM*	13.2%	-22.5%
CC(C)(C)c1ccc(C(=O)NC(=S)Nc2sc3c(c2C#N)CCC3)cc1	?	?	-8.7%	?	?	-6.9%
COc1ccc(NC(=O)c2c(-c3ccc(C)cc3)nnc3ccccc23)cc1OC	7.8%[59 µM]	-11.0%	-2.3%	·	67.6%	·
CC[n+]1c(C)n(-c2ccccc2)c2ccc(C(=O)OC)cc21	·	-1.9%	?	9.7%	27.5%	6.1%
CN=Cc1sc2ccccc2c1O	50.1µM*	-22.6%	-37.5%	-2.0%	14.2%	-0.1%
COc1ccccc1NC(=O)C(Cc1ccccc1)NS(=O)(=O)c1ccc2c(c1)CCN2C(C)=O (stereo not drawn)	-9.4%[59 µM]	-11.7%	·	·	14.3%	·
CCOc1ccc(NC2=C(OC)C(=O)c3ccccc3C2=O)cc1	8.91µM*	8.91µM*	10µM*	-23.7%	25.1µM*	25.1µM*
NCCCCCCCCCCN	67.4%[59 µM]	·	·	·	·	·
COc1ccc(NC(=O)c2cc(-c3ccco3)nc3ccccc23)cc1S(=O)(=O)N1CCOCC1	·	?	44.7µM*	5.01µM*	?	-85.7%
COc1cccc(N2CC(NC(=O)C3CCCCC3)CC2=O)c1 (stereo not drawn)	-14.3%[59 µM]	-9.4%	-13.6%	·	44.3%	·
SMILES	G9a block	JMJD2A Tudor	BAZ2B block	Sfp PPTase inh	HP1b binding inh	L3MBTL1 inh
O=C1N(Cc2ccccc2Cl)c2ccccc2C1(O)c1c[nH]c2ccccc12 (stereo not drawn)	-19.9%[59 µM]	?	?	·	-3.8%	·
Cc1cccc2c3c(ccc12)C1=C(C(=O)C3=O)[C@@H](C)CO1	·	·	·	-7.0%	·	·
CCC(C)(C)NC(=O)Cn1c(-c2ccccc2)cc(C(C)=O)c1C	-10.4%	-21.4%	?	-6.3%	6.0%	·
O=C(Nc1ccc2c(c1)OCCO2)c1cnc2n(c1=O)CCS2	50.1µM*	0.7%	2.0%	5.0%	36.5%	8.2%
Cc1cc(C)cc(OCCN2CCOCC2)c1	11.2µM*	28.2µM*	-31.0%	-12.3%	?	·
O=C(O)c1ccc2cccnc2n1	35.5µM*	7.08µM*	28.2µM*	-58.6%	?	·
Cc1ccccc1N1C(S)=C(C#N)C(=O)NC1c1ccco1 (stereo not drawn)	·	-24.7%	?	12.6µM*	23.0%	?
COc1cccc2c1ncc1c(-c3ccc(C)cc3)nn(-c3cccc([N+](=O)[O-])c3)c12	52.9%[59 µM]	-18.2%	2.4%	·	56.1%	·
Cc1ccc2nc(-c3cccc(NC(=O)c4cccc5ccccc45)c3)oc2c1	4.1%[59 µM]	1.5%	-13.2%	·	26.2%	·
COC(=O)c1cn(C)c2ccc(S(=O)(=O)N3CCCC3)cc2c1=O	50.1µM*	-16.4%	?	-23.8%	6.0%	-4.5%
Cc1ccc(C2C(C#N)=C(N)SC(N)=C2C#N)cc1	44.7µM*	?	-7.0%	-22.5%	8.4%	2.2%
CCOc1ccccc1C(=O)Nc1nn[nH]n1	25.1µM*	56.2µM*	50.1µM*	23.3%	?	7.1%
CCOC(=O)C1CCN(C(=O)CCc2nc3ccccc3[nH]2)CC1	-2.9%[59 µM]	2.4%	-2.2%	1.3%	15.7%	-2.0%
O=C(NCc1ccccn1)C1CC(=O)N(C2CCCC2)C1 (stereo not drawn)	·	79.4µM*	·	·	21.8%	·
CCCCS(=O)(=O)N1C2=NC(C(=O)OC)=C(C(=O)OC)[C@@H]3N(C)c4ccccc4[C@]23C[C@H]1C(=O)OC	·	·	·	-15.1%	·	·
COC(=O)c1ccc(C(NC(=O)OCc2ccccc2)/C(F)=C/[C@@H](C)C(=O)NC2CCCCC2)cc1 (stereo partly drawn)	·	·	·	32.6%	·	·
CN1CCS/C1=C/C=C1/SC(=S)N(Cc2ccccc2)C1=O	?	?	10µM*	?	12.6µM*	?
CCN1CCN(c2c(C(=O)c3ccc(OC)cc3)cnc3ccccc23)CC1	50.1µM*	-10.7%	-10.0%	18.5%	60.6%	·
N#CCC(=O)N/N=C/c1cc([N+](=O)[O-])ccc1N1CCOCC1	17.5%	-12.0%[11.4 µM]	?	5.3%	18.1%	?
CCOc1cc(/C=C2/C(=O)ON=C2C)ccc1OCc1ccccc1	·	-0.7%	-38.1%	-22.3%	23.9%	?
Cc1cc2nc(CS)[nH]c2cc1C	10µM*	-20.4%	-13.4%	39.8µM*	11.8%	·
CCN1C(=O)/C(=C\N2CCCCCC2)SC1=S	?	?	-38.3%	3.5%	?	-7.3%
O=C(COc1ccc(Br)cc1Cl)Nc1ncn[nH]1	-22.2%[59 µM]	-17.5%	-34.3%	·	42.7%	·
Cc1cc(F)ccc1NC(=O)C1CCCN(S(=O)(=O)c2ccc3c(c2)CCCC(=O)N3)C1 (stereo not drawn)	-8.4%[59 µM]	-16.5%	10.0%[57.1 µM]	·	-5.1%	·
